# Measurements from PubChem BioAssay AID1347076 (National Center for Advancing Translational Sciences (NCATS), 2019).
# About 13,000 (3.2%) of roughly 400,000 compounds were called active. Roughly 18% stayed inconclusive and do not appear here. Calls follow the shape of the dose curve; as a rule, active = well fitted cell-killing curve with a large enough effect; inconclusive = small, poorly fitted or top-dose-only effect, or effect the other way; inactive = flat fitted curve, though single readings scatter. The list comes from a sample in which actives are over-represented; it also holds similar structures and randomly drawn compounds.
# Experiment: qHTS assay for MDR1-selective chemotherapeutics: Primary screen using the drug-selected MDR subline cells KB-V1; also: nearly all actives have a fitted effect of over 60% in size
# Details: KB-V1 MDR cells viability, CellTiter-Glo, 72 h; series mostly up to 46.1 µM; activity change, negative = cytotoxicity: at the top concentration
# Summary of the method: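 KB-V1, DMEM (no phenol red) + 10% FBS; cpd pin-transferred, titration series; 72 h, 37 degrees C; CellTiter-Glo, luminescence. Data normalized, curve-fit.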
# % is scaled to controls: 0 for no effect and ±100 for the full control effect; potency is read from the fitted curve at half-maximal effect.
SMILES,"activity change, negative = cytotoxicity",Potency
CC(=O)Nc1ccc(N2CCOCC2)c(C(=O)Nc2cccc(C)c2)c1,-4.2% (inactive),
CNC(=S)NNC(=O)c1sccc1OCc1ccccc1,-21.8% (inactive),
COc1ccccc1CNc1nccn(-c2ccc(F)cc2)c1=O,5.14% (inactive),
COc1ccc(C2c3c(oc4ccccc4c3=O)C(=O)N2Cc2ccc3c(c2)OCO3)cc1 (stereo not given),12.9% (inactive),
COc1cc(OC)cc(C(=O)N[C@H](C(=O)Nc2nc3ccccc3[nH]2)C(C)C)c1,,14.6 µM (active)
COc1ccc(-c2nc3ccc(Br)cn3c2Cc2ccc(C)cc2)cc1OC,11.7% (inactive),
COc1ccc(Cn2c(=O)oc3ccccc32)cc1,1.97% (inactive),
Oc1cccc(/C=N/Nc2ccc(Cl)nn2)c1O,-22.1% (inactive),
CCN(Cc1cc2cc(C)ccc2[nH]c1=O)S(=O)(=O)c1ccccc1,,3.66 µM (active)
Cc1sc(NC(=O)c2ccc3ncsc3c2)c(C(N)=O)c1C,16.3% (inactive),
COCCNC(=O)C1C(=O)Nc2ccccc2C(=O)N1c1ccc2c(c1)OCCO2 (stereo not given),-6.15% (inactive),
O=[N+]([O-])c1ccc(CN2CC(N3CC=CC3)CS2(=O)=O)cc1 (stereo not given),-6.04% (inactive),
Cc1ccccc1S(=O)(=O)N1[C@@H](c2cccc(Cl)c2)C(C(=O)OC(C)(C)C)=CC[C@H]1c1ccc(Cl)cc1,0% (inactive),
O=C1NC(=Nc2ccc(Cl)cc2)SC1Cc1cccc(Cl)c1Cl (stereo not given),-12.8% (inactive),
COc1ccccc1N1CCN(C(=O)c2c(-c3c(Cl)cccc3Cl)noc2C)CC1,0% (inactive),
CCCCCn1c(=O)[nH]c2cc(C(=O)Nc3ccc(F)cc3)ccc2c1=O,-4.83% (inactive),
COCOc1cccc(CN2CCC(C)(Oc3ccc(SC)cc3)C2)c1 (stereo not given),-12.9% (inactive),
Cc1ccc2nc(COc3cccc(NC(=O)c4cccc(Cl)c4)c3)cc(=O)n2c1,-2.75% (inactive),
O=C(NC1CCCC1)C1c2ccccc2OCC(=O)N1Cc1ccccc1 (stereo not given),-6.86% (inactive),
COC(=O)Nc1nc2ccc(Sc3ccccc3)cc2[nH]1,,1.16 µM (active)

SMILES,"activity change, negative = cytotoxicity",Potency
COc1ccc(-c2ccc(Nc3ccc(S(=O)(=O)N4CCCC4)cc3)nn2)cc1OC,,13 µM (active)
N=c1c2c(-c3ccccc3)c(-c3ccccc3)oc2ncn1Cc1ccco1,,16.4 µM (active)
CC(=O)NN=C(C)c1ccc(NC(=O)C2CC2)cc1,13.9% (inactive),
O=C(NN1C(=O)C2C(C1=O)C1C=CC2C12CC2)c1ccccc1Cl (stereo not given),13.1% (inactive),
CC(=O)Nc1cc(-c2cccc(CO)c2)cn2c(-c3cccc(C(F)(F)F)c3)cnc12,5.62% (inactive),
CC1(C2CC2)NC(=O)N(CC(=O)N2CCN(c3ccccc3F)CC2)C1=O (stereo not given),-20.2% (inactive),
OC[C@@H]1CN(C2CCCC2)C[C@H](n2cnc3c(NC4CCC4)ncnc32)O1,19.1% (inactive),
COc1cccc2c1C(=O)c1c(O)c3c(c(O)c1C2=O)CC(O)(C(C)=NNC(=O)c1ccc(Cl)c(Cl)c1)CC3OC1CC(N)C(O)C(C)O1 (stereo not given),,23.1 µM (active)
Cc1cc(C)cc(NC(=O)Cn2nc(N3CCN(c4ccccc4)CC3)ccc2=O)c1,0% (inactive),
Cc1nn(-c2ccccc2)c(Cl)c1C(=O)Nc1ccccc1,0% (inactive),
O=C1NC[C@H](Cc2ccc(O)cc2)N(C[C@@H]2CCCN2C[C@H](Cc2ccccc2)N2C[C@H](Cc3ccccc3)N(CC3CCCCC3)C(=O)C2=O)C1=O,-5.11% (inactive),
COc1ccc(C(=O)C(OP(=O)(OC)OC)c2ccccc2OC)cc1 (stereo not given),-16.5% (inactive),
CCn1c(COc2c(C)cccc2C)nnc1SCc1nc2ccccc2c(=O)[nH]1,-6.81% (inactive),
Clc1ccccc1Nc1nc(NCc2cccs2)nc2ccsc12,-0.485% (inactive),
CC1(C)C=Cc2c(ccc(C(=O)/C=C/c3ccccc3)c2O)O1,0% (inactive),
N#Cc1ccc(-c2nc3c(Cl)cc(C(F)(F)F)cn3c2Cc2ccccc2C(F)(F)F)cc1,-4.42% (inactive),
C=CCn1nc(C(=O)OCC)cc1-c1sc(NC(=O)c2ccccc2)nc1C,-21.4% (inactive),
COC(=O)c1cc(NC(=O)CCS(=O)(=O)c2cc(Br)cc3c2N(C(=O)C2CC2)CC3)cc(C(=O)OC)c1,7.94% (inactive),
O=C(Nc1ncc2c(n1)-c1ccccc1OC2)c1ccc(Cl)cc1,-0.505% (inactive),
Cc1ccc(C(=O)Nc2c(-c3ccccc3)[nH][nH]c2=O)cc1,1.55% (inactive),

SMILES,"activity change, negative = cytotoxicity",Potency
CCC(C(=O)Nc1cc(OC)ccc1OC)n1c(=O)c(C(F)(F)F)nc2ccccc21 (stereo not given),-3.27% (inactive),
O=C(c1ccc(Oc2ccc(Cl)cc2)c([N+](=O)[O-])c1)N1CCCC1,-2.56% (inactive),
COC(=O)c1c(NC(=O)COC(=O)[C@@H](NS(=O)(=O)c2ccccc2)C(C)C)sc2c1CCC2,,14.6 µM (active)
COC(=O)c1ccc2nc(-c3ccc(OC)c(OC)c3)c(Cc3ccccc3)n2c1,-3.03% (inactive),
CN(C)c1ccc(/C=c2\[nH]c(=O)/c(=C/c3ccc(N(C)C)cc3)[nH]c2=O)cc1,7.38% (inactive),
O=C(c1cccs1)N1CCN(Cc2ccc3c(c2)OCO3)CC1,-13.2% (inactive),
COc1ccc(C(=O)NC(=S)NNC(=O)CCc2ccccc2)cc1,,6.51 µM (active)
COc1cc(OC)c(/C=C/c2ccnc3ccccc23)c(OC)c1,-2.16% (inactive),
Cc1cc(Br)ccc1NC(=O)CCCOc1cc(=O)n(C)c2ccccc12,-28.2% (inactive),
CC1=C(C(=O)N(C(C)C)C(C)C)CC(CC(=O)NCC2CCCCC2)C(=O)N1Cc1ccccc1 (stereo not given),-6.01% (inactive),
COc1ccc(C(CNCC(=O)Nc2ccccc2F)N(C)C)cc1 (stereo not given),-28% (inactive),
COc1cc(/C=N/NC(=O)c2ccc(N3CCCC3=O)cc2)ccc1O,-11.4% (inactive),
Cc1ccc(NS(=O)(=O)c2cc3c(cc2Br)NC(=O)CO3)cc1C,-18.7% (inactive),
C[C@H](CO)N1C[C@H](C)[C@@H](CN(C)C(=O)c2cccc(F)c2)Oc2cc(-c3cncnc3)ccc2S1(=O)=O,-5.26% (inactive),
CCn1c(SCC(=O)Nc2ccc3c(c2)OCCO3)nc2c(c1=O)SC(C)C2 (stereo not given),,4.11 µM (active)
COc1ccc(C(=O)N2CC3(C)CC2CC(C)(C)C3)cc1OC (stereo not given),,23.1 µM (active)
Cc1ccc(Cc2c(-c3ccco3)nc3ccc(Cl)cn23)cc1,-9.86% (inactive),
O=C(Nc1cccc(Cc2ccccc2)c1)Nc1ccc2nc([C@@H]3O[C@H](CO)[C@@H](O)[C@H](O)[C@H]3O)[nH]c2c1,-6.5% (inactive),
O=C(OCc1ccccc1)N1CCC2CC1c1cc(N3CCN(S(=O)(=O)c4cc(Cl)cc(Cl)c4)CC3)ccc12 (stereo not given),-9.13% (inactive),
CCCNC(=O)C1(C)CCN(C(=O)c2cc(F)ccc2C)C1 (stereo not given),4.07% (inactive),
